Compound activity (PubChem)
FLuc inh: inhibitors of firefly (Photinus pyralis) luciferase; AID 1347043; purified P. pyralis luciferase, luminescence, biochemical; Potency, µM (top dose mostly 115 µM), most hits filed as inhibitors; 76,000 compounds, 2.5% hits; also: nearly all actives have a fitted effect of over 65% in size
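FLuc 10nM, D-luciferin 10uM, ATP 10uM, Mg acetate 10mM, Tris acetate pH 7.5, Tween/BSA; cpd qHTS; enzyme added last; CCD luminescence.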
HEK cytotox: kills HEK 293 cells; HEK 293 viability, ATP luminescence (CellTiter-Glo), 48-72 h; 94,000 compounds, 6.6% hits; Potency, µM (top dose mostly 115 µM), most hits filed as inhibitors; AID 1345083; also: nearly all actives have a fitted effect of over 60% in size
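250 HEK 293 cells/well; compound by pintool; incubated 48 or 72 hr at 37 degree Celsius; CellTiter-Glo added, 10 min RT, luminescence imaged.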
NIH3T3 tox: cytotoxic compounds in NIH 3T3 cells | AID 1345082 | Potency, µM (titrated, usually from 96.7 µM), usual class: inhibitors | NIH 3T3 viability, CellTiter-Glo ATP luminescence, 48-72 h | 94,000 compounds, 4.3% hits; also: nearly all actives have a fitted effect of over 55% in size
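NIH 3T3 cells at 400 cells/well received 23 nL of compound by pintool and were incubated 48 or 72 h at 37 °C. Viability was read as ATP-coupled CellTiter-Glo luminescence.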
NPR1 antag: blocks ANP-stimulated signaling of human Npr1 receptor | P16066 | HEK293 hNpr1 GloSensor cGMP, ANP-stimulated luminescence | Potency, µM (highest dose often 46.3 µM), hits mostly inhibitors | 76,000 compounds, 1.6% hits; calls by dose curve; also: nearly all actives have a fitted effect of over 60% in size
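Compound pre-incubated 30 min at room temperature on GloSensor-loaded HEK293 cells stably carrying hNpr1 and the pGS-40F cGMP biosensor. Stimulation uses hNppA at 0.1 nM final; luminescence is taken at baseline and 20 min post-agonist.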
Npr1 antag conf: hNpr1 antagonism, confirmation assay; shares compounds with NPR1 antag; HEK293 hNpr1 cGMP GloSensor luminescence, ANP-stimulated; Potency, µM (titrated, usually from 57.6 µM), usual class: inhibitors; 1,400 compounds, 76% hits; AID 1347044; calls by dose curve; also: nearly all actives have a fitted effect of over 70% in size
Npr2 selectivity: antagonizes human Npr2, subtype selectivity check; shares compounds with NPR1 antag; HEK293 hNpr2 GloSensor cGMP luminescence, CNP-stimulated; Potency, µM (top dose mostly 57.6 µM), most hits filed as inhibitors; 1,400 compounds, 67% hits; AID 1347046; calls by dose curve; also: nearly all actives have a fitted effect of over 70% in size
FLuc counter: inhibits firefly luciferase, false Npr1 antagonist flag; shares compounds with NPR1 antag; 1,400 compounds, 0.7% hits; purified FLuc enzyme, luminescence, Km substrate; Potency, µM (top dose mostly 57.6 µM), usual class: inhibitors
GloSensor cGMP: reduces cGMP signal in GloSensor control cells | shares compounds with NPR1 antag | HEK293 GloSensor cGMP, SNP-stimulated, luminescence | Potency, µM (doses to about 57.6 µM), hits mostly inhibitors | 1,400 compounds, 69% hits; calls by dose curve; also: nearly all actives have a fitted effect of over 70% in size
Of the large screens only hits and unclear results are named; the others gave an inactive call (follow-up assays come after a bar, where shown). An excerpt weighted towards active compounds, which were near 11% of everything screened. Unless noted, calls follow the shape of the dose curve; as a rule, active = well fitted curve in the direction sought with a large enough effect; inconclusive = small, poorly fitted or top-dose-only effect, or another doubt; inactive = no such curve, though single readings can be large; an effect the other way counts as inactive or inconclusive.

N#Cc1ccc(CN2CCC3(CC2)CC(c2cccnc2)=NO3)cc1	HEK cytotox 79.4µM, NPR1 antag 22.4µM | Npr1 antag conf 19.8µM | Npr2 selectivity 22.2µM | FLuc counter inactive | GloSensor cGMP 17.7µM
N#Cc1ccc([S+](=O)([O-])N2CCC3(CC2)OCCN(CC2CC2)C3=O)cc1	NIH3T3 tox inconclusive, NPR1 antag 17.8µM | Npr1 antag conf 31.4µM | Npr2 selectivity inconclusive | FLuc counter inactive | GloSensor cGMP 28µM
O=C(NC1CCCC1)NC1CCN(C(=O)c2ccc(-c3cncnc3)cc2)CC1	none (no result: FLuc inh, NPR1 antag)
CN1Cc2nc(-c3cnn(Cc4ccccc4)c3)ccc2OCC1=O	HEK cytotox inconclusive, NIH3T3 tox inconclusive
CN1C[C@@H](NS(=O)(=O)c2ccc(F)cc2)C[C@H]1c1nc(-c2cccnc2)no1	none
Cc1noc(C)c1Cn1cc2c3c(cccc31)[C@H](CC(C)C)N[C@H](C(=O)N1CCOCC1)C2	HEK cytotox inconclusive
Fc1ccccc1-c1noc(NCCc2ccc(Cl)cc2)n1	FLuc inh inconclusive, HEK cytotox inconclusive, NIH3T3 tox inconclusive
COc1cccc(C(=O)NCCNC(=O)c2ccc(-c3cccc(C(F)(F)F)c3)cc2)c1	HEK cytotox inconclusive (no result: FLuc inh, NPR1 antag)
COc1ccc(OC)c(CNC(=O)c2cccc3c2CCN3C(=O)c2ccc(F)cc2)c1	HEK cytotox inconclusive, NIH3T3 tox inconclusive, NPR1 antag inconclusive | Npr1 antag conf inconclusive | Npr2 selectivity inconclusive | FLuc counter inactive | GloSensor cGMP inconclusive
Cc1ccc(-c2nc(CNC(=O)[C@@H]3CCCN3)[nH]c2-c2ccccn2)cc1	HEK cytotox inconclusive
COc1ccc(N2CCN(c3nc(C(=O)NCc4ccc(C)c(C)c4)cs3)CC2)cc1	HEK cytotox 13µM, NIH3T3 tox inconclusive, NPR1 antag 13µM | Npr1 antag conf 9.7µM | Npr2 selectivity 14µM | FLuc counter inactive | GloSensor cGMP 11µM
CCn1c2c(c(=O)n1Cc1ccccc1)CCN(Cc1nccs1)C2	NIH3T3 tox inconclusive
COc1ccc(C(=O)Nc2ccc(-c3noc([C@@H]4CCCN4Cc4ccc(C(F)(F)F)cc4)n3)cn2)cc1	HEK cytotox inconclusive, NIH3T3 tox inconclusive, NPR1 antag 11µM | Npr1 antag conf 11µM | Npr2 selectivity 14µM | FLuc counter inactive | GloSensor cGMP 9.7µM
COCCCn1c(C)cnc1CC1CCN(S(=O)(=O)c2cccs2)CC1	none (no result: FLuc inh, NPR1 antag)
COc1ccc(NC(=O)O[C@@H]2CO[C@H]3[C@@H]2OC[C@@H]3NC(=S)Nc2ccc(Cl)cc2)cc1	HEK cytotox 45µM, NIH3T3 tox inconclusive, NPR1 antag 13µM | Npr1 antag conf 24µM | Npr2 selectivity inconclusive | FLuc counter inactive | GloSensor cGMP 24µM
COc1ccc(Cn2c(=O)c(C(=O)N3CCN(C(=O)N(C)C)CC3)nc3cccnc32)cc1	none (no result: FLuc inh, NPR1 antag)
N#Cc1cccc(-c2ccnc(N[C@H]3CO[C@H]4[C@@H]3OC[C@H]4OC(=O)Nc3ccc(Oc4ccccc4)cc3)n2)c1	HEK cytotox inconclusive, NIH3T3 tox inconclusive, NPR1 antag inconclusive | Npr1 antag conf inconclusive | Npr2 selectivity inactive | FLuc counter inactive | GloSensor cGMP inconclusive
O=C(Nc1ccc(Oc2ccccc2)cc1)O[C@@H]1CO[C@H]2[C@@H]1OC[C@@H]2n1nnnc1SC1CCCC1	HEK cytotox 25µM, NIH3T3 tox inconclusive, NPR1 antag 10µM | Npr1 antag conf 17µM | Npr2 selectivity 17µM | FLuc counter inactive | GloSensor cGMP 14µM
COc1ccc(-c2ccnc(N[C@H]3CO[C@H]4[C@@H]3OC[C@H]4OC(=O)Nc3ccc(C(C)=O)cc3)n2)cc1	HEK cytotox inconclusive, NPR1 antag 10µM | Npr1 antag conf 10.9µM | Npr2 selectivity 15.3µM | FLuc counter inactive | GloSensor cGMP 9.68µM
COc1ccc(C(=O)Nc2ccc(-c3noc([C@@H]4CCCN4Cc4ccc(OC(F)(F)F)cc4)n3)cn2)cc1	HEK cytotox inconclusive, NIH3T3 tox inconclusive, NPR1 antag 11µM | Npr1 antag conf 12µM | Npr2 selectivity 11µM | FLuc counter inactive | GloSensor cGMP 11µM
O=C(NC1CCCCC1)C1CN(S(=O)(=O)c2cccc(F)c2)CC12CCOCC2 (stereo unspecified)	NIH3T3 tox inconclusive
COc1ccc(Cl)cc1NC(=O)Cn1c(N(C)Cc2ccccc2)nc(C)cc1=O	HEK cytotox inconclusive, NIH3T3 tox inconclusive
Cc1nc2cccnc2n1CC1CCCN(S(=O)(=O)c2ccc(C(C)C)cc2)C1 (stereo unspecified)	HEK cytotox inconclusive, NIH3T3 tox inconclusive, NPR1 antag inconclusive | Npr1 antag conf 27.3µM | Npr2 selectivity inconclusive | FLuc counter inactive | GloSensor cGMP 24.3µM
COc1ccc2nc3n(c2c1)[C@@H](CNCc1ccc2c(c1)OCO2)COC3	HEK cytotox inconclusive, NIH3T3 tox inconclusive, NPR1 antag 31.6µM | Npr1 antag conf 39.6µM | Npr2 selectivity 39.6µM | FLuc counter inactive | GloSensor cGMP 39.6µM
CN(Cc1cccc(C(=O)Nc2cccc(C#N)c2)c1)CC1COCCO1 (stereo unspecified)	HEK cytotox inconclusive, NPR1 antag inconclusive | Npr1 antag conf inconclusive | Npr2 selectivity inconclusive | FLuc counter inactive | GloSensor cGMP inactive
COc1ccc(-c2ccnc(N[C@H]3CO[C@H]4[C@@H]3OC[C@H]4OC(=O)Nc3cccc(C(C)=O)c3)n2)cc1	HEK cytotox inconclusive, NIH3T3 tox inconclusive, NPR1 antag 11.2µM | Npr1 antag conf 19.3µM | Npr2 selectivity 21.7µM | FLuc counter inactive | GloSensor cGMP 17.2µM
O=C(NC1CCCc2c1[nH]c1ccc(Cl)cc21)c1ccncc1 (stereo unspecified)	HEK cytotox 22.4µM, NIH3T3 tox inconclusive, NPR1 antag inconclusive | Npr1 antag conf inconclusive | Npr2 selectivity inactive | FLuc counter inactive | GloSensor cGMP inactive
COc1ccc([S+](=O)([O-])N2CCC3(CC2)OCCN(CC2CC2)C3=O)cc1	HEK cytotox inconclusive, NIH3T3 tox inconclusive, NPR1 antag inconclusive | Npr1 antag conf 31.4µM | Npr2 selectivity inconclusive | FLuc counter inactive | GloSensor cGMP 31.4µM
Cc1cnc(C)n1CC1CCN(S(=O)(=O)c2cccc(F)c2)CC1	none
COc1ccc(C(=O)Nc2ccc3c(c2)CN(Cc2cccc(OC)c2OC)C(=O)CO3)cc1OC	HEK cytotox inconclusive
COCCCNC(=O)c1cc(-c2cccc(C(F)(F)F)c2)nc2c1cnn2C	none (no result: FLuc inh, NPR1 antag)
O=C(c1cscn1)N1CCC2(COc3ncccc3S(=O)(=O)N2)C1 (stereo unspecified)	none (no result: FLuc inh, NPR1 antag)
